The record followed here is PubChem BioAssay (NCI).

Some test systems named below: HCT-15 colon; HT29 colon; SNB-19 CNS; U251 CNS; PC-3 prostate; SK-MEL-5 melanoma; UACC-62 melanoma; LOX IMVI melanoma; SK-MEL-28 melanoma; SK-MEL-2 melanoma; EKVX NSCLC; SN12C renal; UO-31 renal; TK-10 renal; ACHN renal; CAKI-1 renal; A498 renal; CCRF-CEM leukemia; MOLT-4 leukemia; SNB-75 CNS.
Holding throughout (assay): NCI-60 one-dose screen, 48 h (100 = growth as untreated, 0 = no growth, -100 = all killed)
What all share (settings): 10 µM unless noted

This is part of a sample that, as a whole, favours compounds with a hit. Of some 83,000 tested, about 20% had one in any assay.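 Compound tested at a single concentration for 48 hours in 96-well plates; a percent growth value below 10 was scored as active.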 Values without a mark were called inactive. Activity calls are given as the source filed them.

For `CC[C@]12C=CCN3CC[C@@]4(c5ccc(OC)cc5N(C)[C@H]4[C@@](O)(C(=O)OC)[C@@H]1OC(=O)CCC(=O)N[C@@H](Cc1c[nH]c4ccccc14)C(=O)OC)[C@@H]32`, the growth is 97.2% with HCT-15 colon; 89.1% with HT29 colon; 96.3% in the test with SNB-19 CNS; 99.3% in the test on U251 CNS; 80.5% with PC-3 prostate; 90.4% in the test with SK-MEL-5 melanoma. The growth in the test with UACC-62 melanoma was 92%; in the test on LOX IMVI melanoma, 84.1%; with SK-MEL-28 melanoma, 37.6%; in the test with SK-MEL-2 melanoma, 54.4%; in the test with EKVX NSCLC, 93.3%; in the test with SN12C renal, 71.5%. For the same compound, the growth in the test on UO-31 renal is 83%; in the test with TK-10 renal it was 87.4%; with ACHN renal, 93%; with CAKI-1 renal, 108%; with A498 renal, 83.4%; with CCRF-CEM leukemia, 28.9%. The growth in the test on MOLT-4 leukemia was -35.5% (active).

On to `COc1ccc2c(c1)C(=O)/C(=C/c1cccc(OCC(=O)Nc3nc4c(s3)CCCC4)c1)O2`, for which the growth is -15.7% (active) in the test with HCT-15 colon; -74.3% (active) in the test with HT29 colon; 19% in the test on SNB-75 CNS; 41.9% with U251 CNS; -14% (active) in the test on SK-MEL-5 melanoma; 79.1% in the test on UACC-62 melanoma. Further, the growth was -70.3% (active) in the test on LOX IMVI melanoma; 38.1% with SK-MEL-28 melanoma; -67.3% (active) in the test with SK-MEL-2 melanoma; -72.6% (active) in the test on EKVX NSCLC; 28.7% with SN12C renal; -78.2% (active) with UO-31 renal. Further, the growth in the test with TK-10 renal is -69.6% (active); in the test with ACHN renal it was -73.4% (active); with CAKI-1 renal, -83.5% (active); in the test on A498 renal, 92%; in the test on CCRF-CEM leukemia, -0.645% (active); in the test with MOLT-4 leukemia it was -47.8% (active).

Regarding `CN1CCN(Cc2ccc(NC(=O)c3[nH]ncc3Nc3ncnc4sccc34)cc2)CC1`, the growth with HCT-15 colon is 7.97% (active); in the test with HT29 colon it was 17%; with SNB-75 CNS, -32.5% (active); in the test on U251 CNS, 16.4%; with PC-3 prostate it was 6.12% (active); with SK-MEL-5 melanoma, -5.05% (active). The growth with UACC-62 melanoma was 8.83% (active); in the test with SK-MEL-28 melanoma, 17.8%; in the test with SK-MEL-2 melanoma it was 7.08% (active); with EKVX NSCLC it was 16.1%; in the test on SN12C renal, 4.54% (active); with TK-10 renal, 16.3%. Also, the growth in the test with ACHN renal is 1.08% (active); with CAKI-1 renal, 6.37% (active); in the test on A498 renal, -35.5% (active); with CCRF-CEM leukemia, 8.16% (active).

In the case of `S=c1[nH]nc(CSc2ncnc3c2c(-c2ccccc2)cn3-c2ccc(Cl)cc2)o1`, the growth is 117% with HCT-15 colon; 107% in the test with HT29 colon; 94.6% in the test with SNB-19 CNS; 93.8% in the test on U251 CNS; 88.1% in the test with PC-3 prostate; 104% in the test on SK-MEL-5 melanoma. Moreover, the growth in the test on UACC-62 melanoma is 89.1%; in the test on LOX IMVI melanoma, 90.2%; in the test on SK-MEL-28 melanoma, 115%; in the test on SK-MEL-2 melanoma, 105%; in the test with EKVX NSCLC, 92%; in the test on SN12C renal it was 92.8%. In addition, the growth in the test with UO-31 renal was 73%; in the test on TK-10 renal, 114%; with ACHN renal it was 92.7%; in the test with CAKI-1 renal it was 76.2%; in the test on A498 renal, 94.7%; in the test with CCRF-CEM leukemia, 90.2%. The growth with MOLT-4 leukemia is 98.1%.

`COc1cccc(NC(=O)c2sc3nc4c(cc3c2N)CN(Cc2ccccc2)CC4)c1`: the growth in the test on HCT-15 colon was 42.2%; in the test with HT29 colon it was 44.5%; in the test on SNB-75 CNS it was -19.7% (active); in the test on PC-3 prostate, 71.1%; in the test on SK-MEL-5 melanoma, 62.6%; in the test with UACC-62 melanoma, 35.1%. For the same compound, the growth with LOX IMVI melanoma is 67.4%; in the test with SK-MEL-28 melanoma, 76.8%; in the test on SK-MEL-2 melanoma it was 66.8%; in the test on SN12C renal, 74%; with UO-31 renal, 42.9%; with TK-10 renal, 79.7%. Further, the growth is 54% in the test with ACHN renal, 42.8% in the test with A498 renal, 60.9% in the test on CCRF-CEM leukemia and 65.1% in the test on MOLT-4 leukemia.

As for `COc1cc(NC(N)=NCC(C)(C)COc2ccc(C(F)(F)F)cc2)cnc1C#N`, the growth was 59.9% with HCT-15 colon; 26.9% in the test with HT29 colon; 70.6% with SNB-19 CNS; 59.9% in the test with U251 CNS; 49.3% in the test on PC-3 prostate; 26.9% with SK-MEL-5 melanoma. Also, the growth was 61.7% in the test on UACC-62 melanoma; 67.1% in the test on LOX IMVI melanoma; 85.5% with SK-MEL-28 melanoma; 77.3% in the test with SK-MEL-2 melanoma; 70.5% with EKVX NSCLC; 66.8% in the test with SN12C renal. The growth in the test with UO-31 renal is 29.8%; in the test on TK-10 renal, 62.5%; with ACHN renal it was 62.9%; with CAKI-1 renal, 62.8%; in the test with A498 renal it was 45.9%; in the test on CCRF-CEM leukemia, 56%. Besides, the growth in the test with MOLT-4 leukemia was 15.6%.

As for `Cc1cc(Cl)ccc1Nc1nc(C(F)(F)F)ccc1C(=O)N/N=C/c1ccc(F)cc1`, the growth in the test on HCT-15 colon was 6.36% (active); in the test on HT29 colon it was 4.55% (active); with SNB-75 CNS it was 42%; with U251 CNS, 3.86% (active); with SK-MEL-5 melanoma, 5.06% (active); with UACC-62 melanoma, 15.4%. Further, the growth was 0.251% (active) in the test on LOX IMVI melanoma; 34.1% in the test with SK-MEL-28 melanoma; -5.51% (active) with SK-MEL-2 melanoma; 16.7% with EKVX NSCLC; 8.7% (active) in the test on SN12C renal; 2.45% (active) with UO-31 renal. For the same compound, the growth was 0.832% (active) in the test on TK-10 renal; 7.12% (active) with ACHN renal; 9.97% (active) in the test with CAKI-1 renal; 8.05% (active) with A498 renal; 4.12% (active) in the test on CCRF-CEM leukemia; -6.74% (active) in the test with MOLT-4 leukemia.

As to `COc1ccc(C2c3ccc4ccccc4c3Oc3ncnc(N)c32)cc1` (stereo unspecified), the growth is 88.5% with HCT-15 colon; 104% with HT29 colon; 91.2% with SNB-19 CNS; 92.8% in the test with U251 CNS; 71.9% in the test on PC-3 prostate; 85.5% in the test with SK-MEL-5 melanoma. The growth was 66.9% with UACC-62 melanoma; 76.5% in the test on LOX IMVI melanoma; 91.9% in the test with SK-MEL-28 melanoma; 71.9% in the test with SK-MEL-2 melanoma; 45.9% with EKVX NSCLC; 96% in the test with SN12C renal. Also, the growth in the test on UO-31 renal is 55.9%; with TK-10 renal it was 113%; in the test on ACHN renal, 81.3%; in the test with CAKI-1 renal, 50%; in the test with A498 renal, 75.2%; in the test with CCRF-CEM leukemia, 89.2%. Moreover, the growth in the test with MOLT-4 leukemia was 83.4%.

In the case of `COc1cc2c(=O)n(CC3CCCCC3)c3c4cc[nH]c4ncc3c2cc1OC`, the growth in the test on HCT-15 colon is 32.1%; in the test with HT29 colon, 32%; in the test with SNB-19 CNS, 57.5%; with U251 CNS, 30.3%; in the test with PC-3 prostate, 43.4%; with SK-MEL-5 melanoma it was 39.3%. Further, the growth in the test on UACC-62 melanoma is 74.4%; in the test on LOX IMVI melanoma, 12.3%; with SK-MEL-28 melanoma, 77.8%; in the test on SK-MEL-2 melanoma, 64%; in the test on EKVX NSCLC, 63.9%; in the test with SN12C renal, 25.7%. Also, the growth was 23.1% with UO-31 renal; 49.8% with TK-10 renal; 26.8% in the test on ACHN renal; 37.7% with CAKI-1 renal; -5.29% (active) with A498 renal; 39.5% with CCRF-CEM leukemia. The growth with MOLT-4 leukemia is 49.5%.

As to `CN1CCN(Cc2ccc(NC(=O)c3cncc(C#Cc4cncc5nccnc45)c3)cc2C(F)(F)F)CC1`, the growth in the test with HCT-15 colon is 40.6%; in the test with HT29 colon, 22.7%; in the test with SNB-19 CNS it was 92.1%; with U251 CNS it was 76.3%; with PC-3 prostate it was 67.6%; in the test with SK-MEL-5 melanoma, 41.9%. Also, the growth is 16.6% in the test with UACC-62 melanoma; -7.67% (active) in the test on LOX IMVI melanoma; 13.3% in the test with SK-MEL-28 melanoma; -13.2% (active) in the test on SK-MEL-2 melanoma; 71.2% in the test with EKVX NSCLC; 31.7% with SN12C renal. Moreover, the growth in the test on UO-31 renal was 20.4%; in the test with TK-10 renal it was 96%; in the test on ACHN renal, 24%; in the test on CAKI-1 renal it was 22.2%; in the test on A498 renal, 21.4%; in the test on CCRF-CEM leukemia, 58.2%. The growth in the test with MOLT-4 leukemia was 37%.

`O=[N+]([O-])c1cccc(-c2nc3sccn3c2-c2ccnc(NCCCNS(=O)(=O)c3ccc(Br)cc3)n2)c1`: the growth in the test with HCT-15 colon was 34.1%; in the test with HT29 colon, 57.1%; with SNB-19 CNS, 87.4%; with U251 CNS, 83.8%; in the test with PC-3 prostate, 24.5%; in the test with SK-MEL-5 melanoma, -15.6% (active). The growth was 2.78% (active) with UACC-62 melanoma; 38.4% in the test on LOX IMVI melanoma; 76.9% in the test on SK-MEL-28 melanoma; 47% in the test on SK-MEL-2 melanoma; 59.4% in the test with EKVX NSCLC; 53% in the test on SN12C renal. Besides, the growth was 22.7% with UO-31 renal; 102% with TK-10 renal; 46.7% in the test with ACHN renal; 41.4% in the test on CAKI-1 renal; 52.8% in the test on A498 renal; 18.6% with CCRF-CEM leukemia. Further, the growth in the test with MOLT-4 leukemia is 19.7%.
